In PubChem BioAssay AID1159580 (chemical genetic matrix, 2015):
The campaign covered roughly 5,500 compounds. About 2,000 (36%) were called active. Another 18% or so got no clear call; they are omitted. Rule as the data show it: active = normalized growth mostly below about 0.91 (no sharp cut-off); inconclusive = no clear call, values can overlap the other calls; inactive = mostly above about 0.92. The list shows a part of the results.

Experiment: chemical genetic growth profiling, strain panel (AID 1159580);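 also: tested at 20 µM; growth read once vehicle control cultures reached saturation at 30 °C; 1 = growth at the plate median or of vehicle wells; lower values mean less growth of the strain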
Settings: S. cerevisiae deletion strains, growth OD

Measured: normalized growth

O=c1cc(-c2ccccc2)oc2cc(O)c(O)cc12
active: locus YAL026C, strain drs2, hits give low values 0.895 | locus YBR009C, strain hhf1, hits give low values 0.894 | locus YDR069C, strain doa4, hits give low values 0.819 | locus YJL164C, strain tpk1, hits give low values 0.912 | locus YJL166W, strain qcr8, hits give low values 0.876 | locus YLR262C, strain YPT6 (second series), hits give low values 0.791 | locus YNL209W, strain ssb2, hits give low values 0.851 | locus YOR106W, strain vam3, hits give low values 0.826 | locus YOR270C, strain vph1, hits give low values 0.773
inactive: locus YAL021C, strain ccr4, hits give low values 0.934 | locus YAL030W, strain snc1, hits give low values 0.949 | locus YBL061C, strain skt5, hits give low values 0.946 | locus YBR023C, strain chs3, hits give low values 0.973 | locus YBR171W, strain sec66, hits give low values 0.974 | locus YBR231C, strain swc5, hits give low values 0.948 | locus YBR279W, strain paf1, hits give low values 0.945 | locus YCL011C, strain gbp2, hits give low values 0.943 | locus YCL016C, strain dcc1, hits give low values 0.948 | locus YCL061C, strain MRC1, hits give low values 0.979 | locus YCL069W, strain vba3, hits give low values 0.982 | locus YCR088W, strain abp1, hits give low values 0.993 | locus YDL005C, strain med2, hits give low values 0.977 | locus YDL040C, strain nat1, hits give low values 0.986 | locus YDR001C, strain nth1, hits give low values 0.981 | locus YDR137W, strain rgp1, hits give low values 0.856 | locus YDR159W, strain sac3, hits give low values 0.972 | locus YDR195W, strain ref2 1 | locus YDR297W, strain sur2, hits give low values 0.952 | locus YDR334W, strain swr1, hits give low values 0.96 | locus YDR335W, strain msn5, hits give low values 0.979 | locus YDR392W, strain spt3, hits give low values 0.979 | locus YEL003W, strain gim4, hits give low values 0.964 | locus YEL037C, strain rad23, hits give low values 0.967 | locus YEL061C, strain CIN8 (second series), hits give low values 0.964 | locus YER015W, strain faa2, hits give low values 0.946 | locus YER016W, strain bim1, hits give low values 0.99 | locus YER111C, strain swi4, hits give low values 0.951 | locus YER155C, strain BEM2 (second series), hits give low values 0.971 | locus YFR010W, strain ubp6, hits give low values 0.914 | locus YGL167C, strain pmr1, hits give low values 0.949 | locus YGL173C, strain kem1, hits give low values 0.933 | locus YGL227W, strain vid30, hits give low values 0.973 | locus YGL240W, strain doc1, hits give low values 0.943 | locus YGL253W, strain hxk2, hits give low values 0.939 | locus YHR013C, strain ard1, hits give low values 0.856 | locus YHR027C, strain rpn1, hits give low values 0.945 | locus YHR030C, strain SLT2, hits give low values 0.981 | locus YHR079C, strain IRE1, hits give low values 0.972 | locus YHR142W, strain chs7, hits give low values 0.941 | locus YJL092W, strain hpr5, hits give low values 1 | locus YJL095W, strain BCK1 (second series), hits give low values 0.972 | locus YJL095W, strain BCK1, hits give low values 0.999 | locus YJL115W, strain asf1, hits give low values 0.985 | locus YJL129C, strain trk1, hits give low values 0.912 | locus YJL154C, strain vps35, hits give low values 0.994 | locus YJL187C, strain SWE1, hits give low values 0.946 | locus YJR066W, strain TOR1, hits give low values 0.954 | locus YKL160W, strain elf1, hits give low values 0.97 | locus YKR026C, strain gcn3, hits give low values 0.98 | locus YKR091W, strain srl3, hits give low values 0.983 | locus YLL001W, strain dnm1, hits give low values 0.975 | locus YLL026W, hits give low values 1.01 | locus YLL041C, strain sdh2, hits give low values 0.976 | locus YLR027C, strain aat2, hits give low values 0.975 | locus YLR113W, strain HOG1, hits give low values 0.99 | locus YLR221C, strain rsa3, hits give low values 0.949 | locus YLR258W, strain gsy2, hits give low values 0.953 | locus YLR320W, strain mms22, hits give low values 0.97 | locus YLR342W, strain FKS1, hits give low values 0.936 | locus YLR357W, strain rsc2, hits give low values 0.903 | locus YLR370C, strain arc18, hits give low values 0.935 | locus YLR384C, strain iki3, hits give low values 0.964 | locus YML120C, strain ndi1, hits give low values 0.951 | locus YMR058W, strain fet3, hits give low values 0.956 | locus YMR125W, strain sto1, hits give low values 1.02 | locus YMR129W, hits give low values 0.972 | locus YMR205C, strain PFK2, hits give low values 0.955 | locus YMR231W, strain pep5, hits give low values 0.958 | locus YNL071W, strain lat1, hits give low values 0.995 | locus YNL183C, strain NPR1, hits give low values 0.951 | locus YNL248C, strain rpa49, hits give low values 1.02 | locus YNL322C, strain KRE1 (second series), hits give low values 0.992 | locus YNR049C, strain mso1, hits give low values 0.987 | locus YOR001W, strain rrp6, hits give low values 0.991 | locus YOR070C, strain gyp1, hits give low values 0.979 | locus YOR080W, strain dia2, hits give low values 0.976 | locus YOR083W, strain WHI5, hits give low values 0.961 | locus YOR231W, strain MKK1, hits give low values 0.996 | locus YOR265W, strain rbl2, hits give low values 0.95 | locus YOR290C, strain snf2, hits give low values 0.939 | locus YPL051W, strain arl3, hits give low values 0.943 | locus YPL078C, strain atp4, hits give low values 0.986 | locus YPL106C, strain sse1, hits give low values 0.855 | locus YPL240C, strain hsp82, hits give low values 0.949 | locus YPL256C, strain CLN2, hits give low values 0.955
